Screening results deposited in PubChem by Sanford-Burnham Center for Chemical Genomics.
Only some compounds are listed: those with a hit (about 1.5% of all), similar ones and a draw of the others.
GC-A act: GC-A (human) enzyme activation | P16066 | HEK293 GC-A cells, cGMP TR-FRET, EC30 ANP; 0% at EC30 ANP, 100% saturating ANP | activation, % at 10 µM | 370,000 tested, 0.14% active | AID 1671463; in the data active = activation above about 40%
Neddylation inh: cullin neddylation inhibition; P61081+Q13564; TR-FRET cullin neddylation, biochemical; inhibition, % at 25 µM; 360,000 tested, 0.58% active; AID 651699; in the data active = inhibition above about 36%
NPR2 activator: GC-B (human) receptor activation | 370,000 tested, 0.11% active | HEK293-GC-B cells, CNP EC30, cGMP TR-FRET; 0% at EC30 CNP, 100% saturating CNP | activation, % at 10 µM | AID 1920062;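 active = activation at 10 µM reaching about 35% in either raw or pattern-adjusted values, limit read from the data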
NadD inh: inhibitors of Staphylococcus aureus NadD. purified NadD enzyme, colorimetric absorbance read-out. AID 602399. inhibition, % at 20 µM. 360,000 tested, 0.78% active; in the data active = inhibition above about 26%
An asterisk follows results filed as active; i = inactive; nt = no result given.

SMILES	GC-A act	Neddylation inh	NPR2 activator	NadD inh
CC(C)Cc1nc(N2CCCCC2)c(C#N)c2c1CCC2	-4	39*	1	13
O=C1Nc2ccccc2N(C(=O)c2c(F)cccc2F)C1c1nc2ccccc2[nH]1 (configuration not stated)	-4	52*	-3	12
Cc1nc(SCc2nc3ccc(F)cc3[nH]2)c2oc3ccccc3c2n1	1	-3	0	3
COC(=O)CCC(=O)OC1(C)C(=O)C=C2C=C(C3CC3)N(C3CC3)C=C2C1=O (configuration not stated)	0	-4	4	-1
Cc1c(NS(=O)(=O)c2cccc(C(=O)OCC(=O)c3ccc(Cl)cc3)c2)c(=O)n(-c2ccccc2)n1C	61*	-18	-2	21
COC(=O)[C@H](CC(C)C)N(CCCc1cn(CC2CCCCC2)nn1)S(=O)(=O)c1ccc(F)cc1Br	-1	nt	-3	nt
CCN(CC)CCNC(=O)c1cn(CC)c2cc(N3CCN(C)CC3)c(F)cc2c1=O	8	47*	8	-1
CC(=O)Nc1ccc(NC(=O)c2cccc(-c3cc4ccccc4oc3=O)c2)cc1	-1	19	-5	3
CCOC(=O)C1=C(C)NC(C)=C(C(=O)OCC)C1C(=O)OCC(=O)NC(C)c1ccccc1 (configuration not stated)	-6	45*	-5	-4
COc1cc(C2Nc3cccc4cccc(c34)N2)cc(OC)c1OC(C)=O	9	-14	0	43*
COc1ccc(C(=O)Nc2ccccc2C(=O)NCc2ccco2)cc1OC	3	9	0	-6
C[C@H]1O[C@@H](n2c3ccc(Cl)cc3c3ccc4c5cc(Cl)ccc5[nH]c4c32)[C@H](O)[C@H](O)[C@H]1O	3	nt	-10	nt
COc1ccccc1Cn1c(=O)oc2ccccc21	7	1	3	-5
CN1CCc2c(sc(/N=C/c3cc(Cl)ccc3O)c2C#N)C1	3	0	-3	2
CCOC(=O)CC[C@@H]1CC[C@]2(CCCN(Cc3nccs3)C2)O1	3	nt	2	nt
CCc1ccc2[nH]c3nc(C)cc(C)c3c(=O)c2c1	41*	-98	37*	1
Clc1cccc(-c2ccc(C3Nc4cccc5cccc(c45)N3)o2)c1	nt	-5	nt	52*
CCn1cc(C(=O)NN)c(=O)c2cc(F)c(N3CCN(C)CC3)cc21	4	-4	0	-8
COc1cccc(/C=N/NC(=O)C(=O)N/N=C/c2cccc(OC)c2O)c1O	4	-14	-4	5
COc1ccc2sc(-c3ccc(S(C)(=O)=O)cc3)c(C(=O)NCCc3c[nH]c4ccccc34)c2c1	30	-320	39*	9
CCOc1ccc(CCNC(=O)c2cc3ccsc3n2C)cc1OCC	-2	nt	-6	nt
COc1ccc(C(=O)OCC(=O)c2ccc(C3CCCCC3)cc2)cc1	-1	-20	2	2
O=C(CCN1CCN(c2ccccc2)CC1)Nc1ccc(Cl)cc1	5	-9	0	-2
COc1ccc(C(C(=O)N(C)C2CCCC2)N(Cc2ccc(F)cc2)C(=O)c2ccc3ccccc3c2)cc1OC (configuration not stated)	-15	nt	-15	nt
O=C(Nc1cccc([N+](=O)[O-])c1)OCc1ccc2c(c1)OCO2	3	nt	10	nt
SMILES	GC-A act	Neddylation inh	NPR2 activator	NadD inh
Cc1cc(/C=C2\C(=N)N3N=C(c4ccco4)SC3=NC2=O)c(C)n1Cc1ccccc1	-8	40*	1	27
COC(=O)C1=C(C)NC2=C(C(=O)CCC2)C1c1ccc(-c2ccsc2C(=O)OC)o1 (configuration not stated)	-8	38*	-8	-6
COc1cccc(C(=O)N[C@H](C(=O)N2CCC[C@H]2C(=O)NCc2ccccc2)C(C)C)c1	1	nt	2	nt
CC1(C)Cc2c(C#N)c(NCCc3ccccc3)nc(-c3ccco3)c2CO1	35	nt	48*	6
Cc1cc(NC(=O)CSc2ccc(-c3nc4cc(C)c(C)cc4[nH]3)cn2)no1	nt	15	nt	22
Cc1ccc(S(=O)(=O)N(CC(=O)N=Nc2c(O)[nH]c3ccccc23)c2ccc(C)c(C)c2)cc1	-2	-19	4	32*
O=C(O)c1ccc(N2C(=O)/C(=C/c3ccc(-c4ccc([N+](=O)[O-])cc4)o3)C=C2c2ccccc2)cc1	nt	-35	nt	56*
CCOC(=O)[C@@]12CN(C(=O)OC(C)(C)C)CC=C1N(Cc1ccc(OC)cc1)C(=O)[C@H]2CC(=O)NCc1cccc(C(F)(F)F)c1	-4	nt	0	nt
CCOc1ccc(-c2cncc3nccn23)cc1	4	nt	-1	-6
O=C1CCNc2cc3ccccc3cc21	nt	nt	nt	31*
CCCS(=O)(=O)c1c(S(=O)(=O)CCC)c2ccc(C(N)=O)cn2c1C(=O)c1ccccc1	35	-5	42*	-5
Cc1ccc(C=Nn2c(-c3n[nH]c4c3CCC4)n[nH]c2=S)s1	-3	nt	-3	nt
C=CCOC(=O)c1cc(-c2ccc(/C=C3\C(=O)NC(=O)C(C#N)=C3C)o2)ccc1Cl	-24	-4	-5	69*
COc1cc(/C=N\NC(=O)c2ccc(-c3ccccc3)cc2)ccc1OCC(N)=O	2	nt	-5	-4
CCOc1ccc2nc3cc(N=Nc4ccc(N)nc4N)ccc3c(N)c2c1	nt	32	nt	32*
CC(=O)c1ccc(-c2ccc(C(=O)N(C)Cc3nc4ccccc4c(=O)[nH]3)o2)cc1	0	73*	1	-2
Cc1ccc(NC(=S)N=Nc2c(O)n(C)c3ccc(S(=O)(=O)N4CCOCC4)cc23)cc1C	-3	-11	2	31*
C#CCOCCOCCOCCNc1nc(N2CCOCC2)nc(N2CCN(C(=O)CCCCCCCCCCNC(=O)[C@@H](CCSC)n3cc(CCO)nn3)CC2)n1	0	-18	5	-5
COc1ccccc1-c1cc2nc(C)c(CCC(=O)NC(C)CCc3ccco3)c(C)n2n1 (configuration not stated)	2	51*	-6	2
CCOC(=O)N1C(=O)C[C@](Sc2ccc(OC)cc2)(C(=O)N2CCN(c3ncccn3)CC2)[C@H]1c1ccc(OC)cc1	-1	nt	-7	nt
Cc1nn(-c2ccccc2)c(Cl)c1/C=N/NC(=O)c1cccc(S(=O)(=O)N2CCCC2)c1	-1	4	2	4
CC(Sc1nnc(NCc2ccccc2)s1)C(=O)Nc1ccc2c(c1)C(=O)c1ccccc1C2=O (configuration not stated)	0	-20	-5	38*
O=C(O)c1cc(/C=C/c2ccc(N3CCOCC3)cc2)nc2ccccc12	14	38	-3	5
Cc1cc(S(=O)(=O)ON2C(=O)c3ccccc3C2=O)ccc1F	40*	15	35	6
Cc1ccc(-n2nc3c(c2NC(=O)c2ccc(S(=O)(=O)N4CCOCC4)cc2)CSC3)c(C)c1	nt	-11	nt	34*
COC(=O)[C@]12C[C@H](CC(=O)N3CCN(C(=O)C4CC4)CC3)C(=O)N(Cc3ccc(Cl)cc3Cl)C1=C[C@H](C1CCCC1)O[C@@H]2C	-27	nt	-18	nt
Clc1ccc(-c2nc(-c3ccncc3)no2)c(Cl)c1	46*	-16	-9	-3
N#Cc1ccc(-c2csc(NC(=O)c3ccc(N4C(=O)CCC4=O)cc3)n2)cc1	9	9	3	1
CC(C)C[C@@H](CN1CCC[C@@H]1CN1C(=S)NC[C@@H]1Cc1ccc(O)cc1)N1C[C@H](Cc2ccc(O)cc2)N(CC2CCCCC2)C1=S	3	7	6	42*
